Measurements: PubChem BioAssay (EPA / NIEHS)
Results filed as inconclusive are left out. The source made the active and inactive calls. How the source made its calls, unless noted: active means hit-call score of the fitted dose curve at least 0.9, where 1 is the maximum; inactive means score below 0.9.

Experiments:
[1] = target: Glucocorticoid receptor (Homo sapiens) (UniProt P04150); experiment: ATG_GR_TRANS: Attagene TRANS-FACTORIAL HepG2 Assay for human Glucocorticoid Receptor (GR) (AID 2282978; active means hit-call score of the fitted dose curve at least 0.9, where 1 is the maximum;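 further: activators score as hits since higher reporter transcript over DMSO is fitted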); settings: HepG2 Attagene TRANS GR reporter, mRNA transcription
Glucocorticoid receptor (Homo sapiens), sequence (P04150 whole entry, looked up, the tested form may be a part): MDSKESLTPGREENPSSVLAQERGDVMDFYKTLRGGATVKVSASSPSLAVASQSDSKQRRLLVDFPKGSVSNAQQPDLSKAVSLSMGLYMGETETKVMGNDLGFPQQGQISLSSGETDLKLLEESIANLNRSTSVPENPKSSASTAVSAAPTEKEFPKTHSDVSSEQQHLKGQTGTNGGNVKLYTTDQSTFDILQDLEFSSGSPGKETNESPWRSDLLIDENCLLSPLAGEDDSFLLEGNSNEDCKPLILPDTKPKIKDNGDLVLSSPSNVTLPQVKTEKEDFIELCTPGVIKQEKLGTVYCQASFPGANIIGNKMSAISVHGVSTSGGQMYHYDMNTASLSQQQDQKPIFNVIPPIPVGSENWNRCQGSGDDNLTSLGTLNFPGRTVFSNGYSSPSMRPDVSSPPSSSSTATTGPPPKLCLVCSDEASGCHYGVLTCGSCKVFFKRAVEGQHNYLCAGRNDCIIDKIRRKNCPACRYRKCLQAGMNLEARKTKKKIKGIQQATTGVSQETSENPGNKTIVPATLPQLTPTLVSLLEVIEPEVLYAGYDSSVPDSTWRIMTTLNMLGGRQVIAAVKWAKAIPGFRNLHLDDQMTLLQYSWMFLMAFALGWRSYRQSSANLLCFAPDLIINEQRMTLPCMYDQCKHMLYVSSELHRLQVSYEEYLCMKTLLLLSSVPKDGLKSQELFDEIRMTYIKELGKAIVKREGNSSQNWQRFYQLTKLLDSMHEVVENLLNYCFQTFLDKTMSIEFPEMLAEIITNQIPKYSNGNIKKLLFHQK
How it was run: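 Readout is reporter transcript from a chimeric GR-Gal4 acting on GAL4-UAS in transfected human HepG2 liver cells after 24 h exposure, quantified by RT-PCR and capillary electrophoresis. Activation fitted upward against DMSO.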

[2] = target: Oxysterols receptor LXR-alpha (Homo sapiens) (UniProt Q13133); experiment: ATG_LXRa_TRANS: Attagene TRANS-FACTORIAL HepG2 Assay for human Liver X Receptor alpha (LXRa) (AID 2282980; active means hit-call score of the fitted dose curve at least 0.9, where 1 is the maximum); settings: HepG2 Attagene TRANS reporter, LXRa transactivation
Oxysterols receptor LXR-alpha (Homo sapiens), sequence (Q13133 whole entry, looked up, the tested form may be a part): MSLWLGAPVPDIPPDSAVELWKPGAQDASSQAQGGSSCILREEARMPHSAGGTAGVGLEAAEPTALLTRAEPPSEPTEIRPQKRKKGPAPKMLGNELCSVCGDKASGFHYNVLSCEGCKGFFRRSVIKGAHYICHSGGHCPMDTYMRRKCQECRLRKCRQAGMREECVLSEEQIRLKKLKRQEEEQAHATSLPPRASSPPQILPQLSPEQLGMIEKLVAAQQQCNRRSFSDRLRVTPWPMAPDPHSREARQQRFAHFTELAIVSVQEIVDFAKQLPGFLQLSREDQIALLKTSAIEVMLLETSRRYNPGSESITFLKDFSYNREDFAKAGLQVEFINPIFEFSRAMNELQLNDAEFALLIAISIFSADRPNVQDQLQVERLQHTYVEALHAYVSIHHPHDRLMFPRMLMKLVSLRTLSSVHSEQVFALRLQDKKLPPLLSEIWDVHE
How it was run: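 In this multiplexed TRANS system, compounds act on HepG2 cells carrying GAL4-UAS reporter units and a receptor-GAL4 fusion for 24 h. Induced reporter RNA is amplified, fluorescently labelled and sized by capillary electrophoresis, with DMSO as baseline.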

[3] = target: Hepatocyte nuclear factor 4-alpha (Homo sapiens) (UniProt P41235); experiment: ATG_HNF4a_TRANS: Attagene TRANS-FACTORIAL HepG2 Assay for human Hepatocyte Nuclear Factor 4 alpha (HNF4a) (AID 2282982; active means hit-call score of the fitted dose curve at least 0.9, where 1 is the maximum); settings: HepG2 HNF4a transactivation reporter, mRNA readout
Hepatocyte nuclear factor 4-alpha (Homo sapiens), sequence (P41235 whole entry, looked up): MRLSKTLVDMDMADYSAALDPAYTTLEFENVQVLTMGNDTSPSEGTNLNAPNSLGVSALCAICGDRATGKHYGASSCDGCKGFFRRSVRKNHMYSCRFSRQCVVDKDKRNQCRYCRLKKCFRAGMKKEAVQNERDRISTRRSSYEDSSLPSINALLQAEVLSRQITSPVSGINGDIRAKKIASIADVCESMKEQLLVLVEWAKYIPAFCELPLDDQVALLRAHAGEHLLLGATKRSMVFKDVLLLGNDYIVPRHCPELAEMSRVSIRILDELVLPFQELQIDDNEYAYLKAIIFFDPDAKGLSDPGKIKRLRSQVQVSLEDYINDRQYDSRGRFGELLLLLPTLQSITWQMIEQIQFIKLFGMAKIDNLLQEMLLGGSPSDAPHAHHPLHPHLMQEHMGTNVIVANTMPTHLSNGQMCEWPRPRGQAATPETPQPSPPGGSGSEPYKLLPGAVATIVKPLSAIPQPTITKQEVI
How it was run: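 Multiplexed reporter assay: transfected HepG2, 24 h exposure, total RNA → oligo(dT) RT → PCR → 6-FAM extension → HpaI digest → CE fluorescence. DMSO = negative control.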

[4] = target: Nuclear receptor subfamily 4 group A member 2 (Homo sapiens) (UniProt P43354); experiment: ATG_NURR1_TRANS: Attagene TRANS-FACTORIAL HepG2 Assay for human Nuclear Receptor Related Protein 1 (NURR1) (AID 2282985; active means hit-call score of the fitted dose curve at least 0.9, where 1 is the maximum); settings: HepG2 Attagene TRANS reporter, mRNA readout
Nuclear receptor subfamily 4 group A member 2 (Homo sapiens), sequence (P43354 whole entry, looked up, the tested form may be a part): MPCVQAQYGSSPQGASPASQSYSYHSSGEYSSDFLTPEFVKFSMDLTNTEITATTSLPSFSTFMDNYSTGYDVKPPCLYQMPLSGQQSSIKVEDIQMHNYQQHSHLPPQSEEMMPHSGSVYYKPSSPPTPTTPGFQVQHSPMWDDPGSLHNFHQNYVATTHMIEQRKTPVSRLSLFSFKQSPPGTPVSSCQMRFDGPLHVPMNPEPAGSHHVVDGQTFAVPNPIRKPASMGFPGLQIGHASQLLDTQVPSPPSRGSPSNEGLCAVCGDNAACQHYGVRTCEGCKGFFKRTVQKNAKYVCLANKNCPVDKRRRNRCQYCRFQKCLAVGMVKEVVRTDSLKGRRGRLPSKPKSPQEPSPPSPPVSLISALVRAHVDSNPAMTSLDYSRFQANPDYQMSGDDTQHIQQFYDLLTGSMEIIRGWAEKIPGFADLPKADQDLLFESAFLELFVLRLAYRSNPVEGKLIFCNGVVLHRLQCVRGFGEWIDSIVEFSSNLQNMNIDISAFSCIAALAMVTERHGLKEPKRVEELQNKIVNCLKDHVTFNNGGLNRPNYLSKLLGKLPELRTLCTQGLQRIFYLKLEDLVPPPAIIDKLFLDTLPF
How it was run: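 Measures transcriptional activation by an exogenous NR-Gal4 chimera in transfected HepG2 liver cells. After 24 h, reporter RNA is reverse-transcribed, amplified and resolved by capillary electrophoresis; DMSO defines baseline.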

[5] = target: Transcriptional activator Myb (Homo sapiens) (UniProt P10242); experiment: ATG_Myb_CIS: Attagene CIS-FACTORIAL HepG2 Assay for human Myeloblastosis (Myb) Proto-Oncogene Transcription Factor (AID 2282986); settings: HepG2 Attagene CIS-FACTORIAL Myb reporter transcription; actives raise or lower the signal
Transcriptional activator Myb (Homo sapiens), sequence (P10242 whole entry, looked up): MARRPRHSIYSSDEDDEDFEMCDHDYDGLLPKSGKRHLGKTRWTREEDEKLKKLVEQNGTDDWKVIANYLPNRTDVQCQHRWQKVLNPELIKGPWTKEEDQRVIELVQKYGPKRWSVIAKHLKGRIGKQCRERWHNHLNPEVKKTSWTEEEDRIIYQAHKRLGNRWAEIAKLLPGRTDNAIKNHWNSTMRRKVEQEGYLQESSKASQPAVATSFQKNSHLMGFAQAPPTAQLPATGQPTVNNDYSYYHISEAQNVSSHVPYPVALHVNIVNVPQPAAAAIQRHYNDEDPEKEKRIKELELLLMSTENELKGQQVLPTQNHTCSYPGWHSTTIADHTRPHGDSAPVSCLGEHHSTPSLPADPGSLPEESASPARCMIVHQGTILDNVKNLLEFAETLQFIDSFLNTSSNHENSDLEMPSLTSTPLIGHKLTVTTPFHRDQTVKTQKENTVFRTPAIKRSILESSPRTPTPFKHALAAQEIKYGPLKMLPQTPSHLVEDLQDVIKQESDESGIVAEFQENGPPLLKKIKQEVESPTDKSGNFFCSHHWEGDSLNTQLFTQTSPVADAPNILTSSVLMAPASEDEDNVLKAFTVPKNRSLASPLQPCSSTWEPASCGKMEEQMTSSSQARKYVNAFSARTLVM
How it was run: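 Reporter mRNA is quantified by RT-PCR and capillary electrophoresis 24 h after dosing HepG2 cells transfected with cis-regulated reporter units, which track endogenous transcription factor activity. Gain and loss of signal are fitted versus DMSO baseline.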

[6] = target: Nuclear respiratory factor 1 (Homo sapiens) (UniProt Q16656); experiment: ATG_NRF1_CIS: Attagene CIS-FACTORIAL HepG2 Assay for human Nuclear Respiratory Factor 1 (NRF1) Orphan Gene (AID 2282987); settings: HepG2 NRF1 cis-element reporter, Attagene multiplex; actives raise or lower the signal
Nuclear respiratory factor 1 (Homo sapiens), sequence (Q16656 whole entry, looked up): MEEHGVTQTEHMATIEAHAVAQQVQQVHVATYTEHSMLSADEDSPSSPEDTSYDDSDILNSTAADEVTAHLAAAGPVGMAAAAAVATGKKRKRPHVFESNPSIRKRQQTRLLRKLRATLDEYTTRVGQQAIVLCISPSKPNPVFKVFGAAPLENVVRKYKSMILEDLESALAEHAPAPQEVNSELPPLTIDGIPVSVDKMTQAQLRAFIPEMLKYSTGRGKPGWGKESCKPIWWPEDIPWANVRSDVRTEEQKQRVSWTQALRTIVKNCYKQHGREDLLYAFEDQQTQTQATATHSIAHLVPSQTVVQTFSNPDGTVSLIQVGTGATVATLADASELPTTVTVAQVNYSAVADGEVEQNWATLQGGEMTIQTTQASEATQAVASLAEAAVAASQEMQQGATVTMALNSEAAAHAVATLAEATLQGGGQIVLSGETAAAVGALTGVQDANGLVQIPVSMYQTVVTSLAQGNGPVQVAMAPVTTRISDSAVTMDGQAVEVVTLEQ
How it was run: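 Endogenous NRF1-driven reporter transcription in transfected HepG2 cells after 24 h treatment. Readout: RT-PCR products, 6-FAM labelled and resolved by capillary electrophoresis; changes fitted both directions relative to DMSO.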

[7] = ATG_NFI_CIS: Attagene CIS-FACTORIAL HepG2 Assay for human Nuclear Factor I (NFI) (AID 2282989); settings: HepG2 cis-regulatory reporter, NFI response element transcription; actives raise or lower the signal
How it was run: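 Multiplexed cis-reporter system in human HepG2 cells reports native TF activity as reporter mRNA induction 24 h post-dose. Fragments labelled with 6-FAM, HpaI-digested and resolved by capillary electrophoresis; activity fitted both directions versus DMSO.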

[8] = target: Myc proto-oncogene protein (Homo sapiens) (UniProt P01106); experiment: ATG_Myc_CIS: Attagene CIS-FACTORIAL HepG2 Assay for human Myelocytomatosis (Myc) Proto-Oncogene Transcription Factor (AID 2282990); settings: HepG2, Attagene cis-reporter transcription factor activity; actives raise or lower the signal
Myc proto-oncogene protein (Homo sapiens), sequence (P01106 whole entry, looked up, the tested form may be a part): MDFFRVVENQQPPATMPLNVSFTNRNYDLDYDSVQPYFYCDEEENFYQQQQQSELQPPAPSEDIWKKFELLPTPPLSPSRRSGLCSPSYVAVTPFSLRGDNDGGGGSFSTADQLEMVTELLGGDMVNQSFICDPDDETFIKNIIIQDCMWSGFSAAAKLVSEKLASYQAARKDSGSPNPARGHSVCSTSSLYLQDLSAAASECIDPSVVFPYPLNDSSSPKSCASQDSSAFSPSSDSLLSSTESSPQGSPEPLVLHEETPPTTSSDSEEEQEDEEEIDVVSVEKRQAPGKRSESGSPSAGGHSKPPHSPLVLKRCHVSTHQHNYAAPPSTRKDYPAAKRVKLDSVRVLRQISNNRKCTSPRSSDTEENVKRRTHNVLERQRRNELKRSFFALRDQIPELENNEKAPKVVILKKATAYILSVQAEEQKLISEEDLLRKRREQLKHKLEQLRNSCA
How it was run: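 After 24 h chemical treatment of HepG2 cells carrying multiplexed cis-regulated reporter constructs, reporter transcripts quantified by RT-PCR and capillary electrophoresis of fluorescent fragments. Gain or loss fitted against DMSO baseline.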

[9] = ATG_NRF2_ARE_CIS: Attagene CIS-FACTORIAL HepG2 Assay for human Nuclear Factor Erythroid 2 Related Factor 2 (NFR2) response to Antioxidant Response Elements (ARE) (AID 2282992); settings: HepG2 Attagene ARE/NRF2 reporter, transcription factor activity; actives raise or lower the signal;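 on AC50: reporter mRNA level measured by RT-PCR and capillary electrophoresis fluorescence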
How it was run: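 Fluorescence intensity of reporter-specific cDNA fragments, separated by capillary electrophoresis, reflects mRNA induction in transfected HepG2 cells at 24 h. Activity is fitted bidirectionally, DMSO serving as baseline.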

[10] = ATG_Oct_MLP_CIS: Attagene CIS-FACTORIAL HepG2 Assay for human Octamer-Binding Transcription Factor (Oct) (AID 2282993); settings: HepG2 Attagene cis-factorial Oct reporter, mRNA; actives raise or lower the signal
How it was run: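 After 24 h compound exposure, transfected HepG2 cells were lysed for total RNA; reporter-specific cDNA was PCR-amplified, fluorescently labelled and sized by capillary electrophoresis. Bidirectional curve fitting used DMSO as baseline.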

[11] = ATG_M_06_TRANS: Attagene TRANS-FACTORIAL HepG2 Assay for M06 Transcription Factor (Internal Marker) (AID 2282983; active means hit-call score of the fitted dose curve at least 0.9, where 1 is the maximum); settings: HepG2 Attagene TRANS M06 internal marker reporter
How it was run: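 Multi-reporter-transfected HepG2, 24 h treatment; reporter transcripts quantified via RT-PCR, primer-extension labelling and CE. DMSO-normalized gain-of-signal fit.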

[12] = ATG_M_32_TRANS: Attagene TRANS-FACTORIAL HepG2 Assay for M32 Transcription Factor (Internal Marker) (AID 2282984; active means hit-call score of the fitted dose curve at least 0.9, where 1 is the maximum;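 further: transcript level of a background control reporter unit measured by RT-PCR and capillary electrophoresis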); settings: HepG2 Attagene TRANS M32 internal marker reporter
How it was run: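 Cell-based TRANS-format assay in HepG2: exogenous chimeric GAL4 reporter units transiently expressed, compounds applied 24 h. Reporter mRNA detected by RT-PCR plus capillary electrophoresis; this readout is an internal background marker.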

[13] = ATG_NF_kB_CIS: Attagene CIS-FACTORIAL HepG2 Assay for human Nuclear Factor Kappa B (NF-kB) (AID 2282991); settings: HepG2 Attagene cis-factorial NF-kB reporter mRNA; actives raise or lower the signal
How it was run: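 Readout is reporter transcript level, gain or loss versus DMSO, measured 24 h post-dose via RT-PCR, fluorescent labelling and capillary electrophoresis. Human HepG2 liver cells carried transiently transfected CIS reporter constructs reflecting endogenous factors.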

[14] = target: Bile acid receptor (Homo sapiens) (UniProt Q96RI1); experiment: ATG_FXR_TRANS: Attagene TRANS-FACTORIAL HepG2 Assay for Farnesoid X Receptor (FXR) (AID 2282979; active means hit-call score of the fitted dose curve at least 0.9, where 1 is the maximum;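 further: hits raise reporter mRNA above DMSO so AC50 marks FXR activation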); settings: HepG2 Attagene TRANS FXR-GAL4 reporter transcription
How it was run: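 After 24 h chemical treatment of transfected HepG2 cells, GAL4-UAS reporter transcripts driven by an exogenous FXR-GAL4 fusion were measured by RT-PCR and capillary electrophoresis. Increases over DMSO were fitted.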

[15] = target: Cellular tumor antigen p53 (Homo sapiens) (UniProt P04637); experiment: ATG_p53_CIS: Attagene CIS-FACTORIAL HepG2 Assay for human p53 Transcription Factor (AID 2282994); settings: HepG2 p53 cis-element reporter, Attagene mRNA; actives raise or lower the signal
Cellular tumor antigen p53 (Homo sapiens), sequence (P04637 whole entry, looked up): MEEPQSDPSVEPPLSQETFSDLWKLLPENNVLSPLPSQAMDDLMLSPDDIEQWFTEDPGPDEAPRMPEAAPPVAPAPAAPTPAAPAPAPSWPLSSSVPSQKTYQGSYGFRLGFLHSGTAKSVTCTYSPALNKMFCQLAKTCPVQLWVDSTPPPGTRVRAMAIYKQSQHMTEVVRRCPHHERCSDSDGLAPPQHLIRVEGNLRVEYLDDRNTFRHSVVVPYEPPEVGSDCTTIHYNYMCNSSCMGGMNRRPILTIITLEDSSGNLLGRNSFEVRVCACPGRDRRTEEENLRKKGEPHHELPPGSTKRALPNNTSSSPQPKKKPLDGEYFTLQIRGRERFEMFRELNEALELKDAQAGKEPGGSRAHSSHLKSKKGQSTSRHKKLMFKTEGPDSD
How it was run: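 Transiently transfected HepG2 (multiple cis reporter transcription units); exposure 24 h; reporter RNA via RT-PCR, 6-FAM extension, 2 h HpaI digest at 37 C, CE detection; DMSO baseline.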

[16] = BSK_3C_TissueFactor: BioMAP Diversity Plus: 3C Assay for Tissue Factor Biomarker Activity (AID 2282997); settings: BioMAP 3C HUVEC, tissue factor biomarker readout; actives raise or lower the signal
How it was run: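 In this endothelial system, HUVEC are treated for 24 h and Tissue Factor is assessed by ELISA, normalised to DMSO.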

[17] = BSK_3C_uPAR: BioMAP Diversity Plus: 3C Assay for Urokinase-type plasminogen activator receptor (uPAR) Biomarker Activity (AID 2282998); settings: BioMAP 3C HUVEC, uPAR biomarker ELISA; actives raise or lower the signal
How it was run: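 Values derive from bidirectional curve fitting relative to DMSO, which served as baseline of activity. uPAR was measured by ELISA in human umbilical vein endothelial primary cultures 24 h after compound addition.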

[18] = BSK_3C_VCAM1: BioMAP Diversity Plus: 3C Assay for Vascular cell adhesion molecule 1 (VCAM1) Biomarker Activity (AID 2282999); settings: BioMAP 3C HUVEC, VCAM1 ELISA, cytokine-stimulated; actives raise or lower the signal
How it was run: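 Activity fitted in both directions relative to DMSO, with ELISA measurement of the surface marker on primary HUVEC (3C) at 24 h post-treatment; parallel SRB staining (0.1% SRB, TCA-fixed, 560 nm) flagged overt cytotoxicity.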

[19] = BSK_4H_Eotaxin3: BioMAP Diversity Plus: 4H Assay for Eotaxin 3 Biomarker Activity (AID 2283000); settings: primary human endothelial cells (HUVEC); actives raise or lower the signal;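 further: CCL26 protein level quantified by ELISA in parallel with SRB cytotoxicity check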
How it was run: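 ELISA quantitation of CCL26 (Eotaxin-3) protein from chemically dosed human vascular endothelial cells at 24 h; increases and decreases both scored relative to DMSO-treated baseline.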

[20] = target: Oxysterols receptor LXR-beta (Homo sapiens) (UniProt P55055); experiment: ATG_LXRb_TRANS: Attagene TRANS-FACTORIAL HepG2 Assay for human Liver X Receptor beta (LXRb) (AID 2282981; active means hit-call score of the fitted dose curve at least 0.9, where 1 is the maximum); settings: HepG2 Attagene TRANS GAL4-LXRb reporter, mRNA
Oxysterols receptor LXR-beta (Homo sapiens), sequence (P55055 whole entry, looked up, the tested form may be a part): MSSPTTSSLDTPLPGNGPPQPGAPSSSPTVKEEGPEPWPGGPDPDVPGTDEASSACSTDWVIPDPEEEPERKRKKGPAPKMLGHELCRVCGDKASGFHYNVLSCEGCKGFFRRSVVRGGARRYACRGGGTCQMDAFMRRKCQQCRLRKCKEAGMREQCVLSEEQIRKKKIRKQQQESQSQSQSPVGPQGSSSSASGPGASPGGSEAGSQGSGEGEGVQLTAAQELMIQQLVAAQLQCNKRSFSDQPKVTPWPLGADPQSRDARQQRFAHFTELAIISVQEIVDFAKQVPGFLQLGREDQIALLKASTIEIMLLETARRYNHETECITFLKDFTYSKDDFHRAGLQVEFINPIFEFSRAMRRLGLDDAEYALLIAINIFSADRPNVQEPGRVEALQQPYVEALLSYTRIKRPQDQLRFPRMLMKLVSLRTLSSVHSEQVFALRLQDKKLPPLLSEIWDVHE
How it was run: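 After 24 h of chemical treatment, transfected HepG2 cells yield total RNA; reporter cDNA is PCR-amplified, FAM-labelled, HpaI-cut and run on capillary electrophoresis. Signal reflects chimeric LXRb-Gal4 activity on GAL4-UAS reporters.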

CN1Cc2c(N)cccc2C(c2ccccc2)C1 (stereo not drawn)
outcome [1]: inactive
outcome [2]: inactive
outcome [3]: inactive
outcome [4]: inactive
outcome [5]: inactive
outcome [6]: inactive
outcome [7]: inactive
outcome [8]: inactive
outcome [9]: inactive
outcome [10]: inactive

CCCCCCCCCCCCOCCO
outcome [1]: inactive
outcome [2]: inactive
outcome [11]: inactive
outcome [12]: inactive
outcome [4]: inactive
outcome [5]: inactive
AC50 [6]: 52.5 µM (active)
AC50 [7]: 56.6 µM (active)
AC50 [8]: 50.2 µM (active)
outcome [13]: inactive
AC50 [9]: 54 µM (active)
AC50 [10]: 56.5 µM (active)

O=C(O)c1cn(C2CC2)c2cc(N3CCNCC3)c(F)cc2c1=O
outcome [1]: inactive
outcome [14]: inactive
outcome [11]: inactive
outcome [5]: inactive
outcome [8]: inactive
outcome [15]: inactive
outcome [16]: inactive
outcome [17]: inactive
outcome [18]: inactive
outcome [19]: inactive

O=[N+]([O-])c1ccc(Nc2ccc(Nc3ccccc3)c(S(=O)(=O)O)c2)c([N+](=O)[O-])c1
outcome [1]: inactive
outcome [2]: inactive
outcome [20]: inactive
outcome [12]: inactive
outcome [6]: inactive
outcome [8]: inactive
outcome [13]: inactive
AC50 [9]: 171 µM (active)
outcome [10]: inactive
AC50 [15]: 178 µM (active)

CCCCCC=CCC(=O)OC
outcome [1]: inactive
outcome [2]: inactive
outcome [20]: inactive
outcome [3]: inactive
outcome [4]: inactive
outcome [5]: inactive
outcome [6]: inactive
outcome [7]: inactive
outcome [8]: inactive
outcome [9]: inactive
outcome [10]: inactive
outcome [15]: inactive

NC(=O)Nc1ccc(Cl)cc1
outcome [1]: inactive
outcome [2]: inactive
outcome [3]: inactive
outcome [12]: inactive
outcome [5]: inactive
outcome [8]: inactive
outcome [9]: inactive
outcome [15]: inactive

COc1cc(C=O)ccc1OC(=O)C(C)C
outcome [1]: inactive
outcome [2]: inactive
outcome [20]: inactive
outcome [11]: inactive
outcome [4]: inactive
outcome [5]: inactive
outcome [6]: inactive
outcome [7]: inactive
outcome [8]: inactive
outcome [9]: inactive
outcome [10]: inactive
outcome [16]: inactive
outcome [17]: inactive
outcome [18]: inactive
outcome [19]: inactive

CCC(=O)OCc1ccccc1
outcome [1]: inactive
outcome [2]: inactive
outcome [11]: inactive
outcome [12]: inactive
outcome [4]: inactive
outcome [6]: inactive
outcome [7]: inactive
outcome [8]: inactive
outcome [9]: inactive
outcome [10]: inactive
outcome [15]: inactive
outcome [16]: inactive
outcome [17]: inactive
outcome [18]: inactive
outcome [19]: inactive

Cc1cccc(C)c1C
outcome [1]: inactive
outcome [14]: inactive
outcome [11]: inactive
outcome [12]: inactive
outcome [5]: inactive
outcome [6]: inactive
outcome [7]: inactive
outcome [8]: inactive
outcome [13]: inactive
outcome [9]: inactive
outcome [10]: inactive
outcome [15]: inactive

O=C(O)c1cccc(C(F)(F)F)c1
outcome [1]: inactive
outcome [2]: inactive
outcome [20]: inactive
outcome [3]: inactive
outcome [11]: inactive
outcome [12]: inactive
outcome [5]: inactive
outcome [6]: inactive
outcome [7]: inactive
outcome [8]: inactive
outcome [9]: inactive
outcome [10]: inactive
outcome [15]: inactive

O=C1CCCCCCCCCCOCCCCO1
outcome [1]: inactive
outcome [2]: inactive
outcome [3]: inactive
outcome [11]: inactive
outcome [4]: inactive
outcome [7]: inactive
outcome [8]: inactive
outcome [13]: inactive
AC50 [9]: 167 µM (active)
outcome [10]: inactive
outcome [15]: inactive
